Experimental data from PubChem BioAssay (NCI).
The panel holds about 83,000 compounds, 20% with a hit somewhere; the sample as a whole holds those more often.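 How to read the values: 0–100, growth inhibition (40 = 60% inhibited); 0, no net growth; -100 to 0, cell death (-40 = 40% of starting cells died; -100 = all dead).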 Values without a mark were called inactive. Activity calls are given as the source filed them. The calls were made as follows: active = growth percent below 10; inactive = the rest.

Columns and labels:
Test in all cases: NCI-60 one-dose screen, 48 h (100 = growth as untreated, 0 = no growth, -100 = all killed)
Settings in all cases: 10 µM unless noted
[1] = system: SR leukemia
[2] = system: RPMI-8226 leukemia
[3] = system: OVCAR-8 ovarian
[4] = system: OVCAR-5 ovarian
[5] = system: OVCAR-4 ovarian
[6] = system: SK-OV-3 ovarian
[7] = system: IGROV1 ovarian
[8] = system: OVCAR-3 ovarian
[9] = system: HS 578T breast
[10] = system: NCI/ADR-RES ovarian

Structure (SMILES)	growth [1]	growth [2]	growth [3]	growth [4]	growth [5]	growth [6]	growth [7]	growth [8]	growth [9]	growth [10]
O=C(Nc1ccc(-n2cc(-c3ccncc3)c(-c3ccc(Cl)c(O)c3)n2)cc1)c1cc(C(F)(F)F)cc(C(F)(F)F)c1	23.9%	27.6%	65.4%	84.5%	70%	72.4%	70.5%	53.2%	-4.23% (active)	72.9%
CC(=O)NNC(=O)c1sc(NC(C)=O)nc1C	87.4%	105%	95.6%	97%	122%	92.6%	23.4%	103%	74.9%	104%
CCCC(=O)NNc1[nH]c(-c2ccc(OC)cc2)cc1C(=O)OCC	106%	98.4%	110%	95.7%	117%	113%	18.1%	90%	97.7%	106%
CCCCCCCCCC[N+](C)(C)N	72.7%	78.1%	88.1%	101%	99.1%	99.4%	83.8%	100%	91.9%	112%
COC(=O)c1ccc2[nH]c(O)c(C(=Nc3ccc(N(C)C(=O)CN4CCN(C)CC4)cc3)c3ccc(CCO)cc3)c2c1	6.7% (active)	30.8%	64.5%	80.6%	56.6%	39.7%	16.5%	52.5%	23.9%	104%
COc1cc(-c2cc3cnccc3c3nc(N)c4ccncc4c23)cc(OC)c1OC	17%	8.28% (active)	41.4%	68.7%	73.5%	57.5%	15%	48.8%	10.1%	30.7%
COC(=O)c1ccc2[nH]c(O)c(C(=Nc3ccc(N(C)C(=O)CN4CCN(C)CC4)cc3)c3ccc(OC)cc3)c2c1	-14.8% (active)	7.14% (active)	25.6%	38.4%	38.7%	2.38% (active)	6.44% (active)	30.4%	11.9%	101%
CC(=O)/C(=C/c1ccc(-c2ccccc2)cc1)C(=O)c1ccccc1	5.97% (active)	39.9%	84.5%	106%	85.8%	95.4%	91%	89.4%	102%	93.1%
O=S(=O)(O)CCI	116%	115%	113%	108%	105%	111%	110%	114%	100%	105%
Cc1ccnc2c(NC(C)CCCN)cc(O)c(O)c12 (stereo not given)	79.7%	95.2%	64.9%	79.7%	20%	99.9%	103%	59.8%	80.6%	87.5%
C[C@@H](c1ccc2c(c1)[nH]c1ccc(Cl)cc12)c1nc2ccc(Cl)cc2[nH]1	43.2%	8.76% (active)	94%	75.2%	74.2%	96.3%	57.6%	72%	107%	88.1%
CC(O)C(N)=O (stereo not given)	102%	111%	110%	101%	97.4%	110%	116%	107%	108%	118%
N#CCc1ncc(-c2ccc(C(F)(F)F)cc2)c(NC2CCCCCC2)n1	-23.8% [100 µM] (active)	-32% [100 µM] (active)	26% [100 µM]	50.2% [100 µM]	42.5% [100 µM]	74.9% [100 µM]	44.9% [100 µM]	-19% [100 µM] (active)	52.7% [100 µM]	28.3% [100 µM]
CC([C@H]1CCC2C3CCC4C[C@@H](N)CC[C@]4(C)C3CC[C@@]21C)N(C)C (stereo not given in full)	18.5%	58.7%	85.7%	98.5%	38.4%	91.1%	53.1%	71.5%	79.1%	81.5%
O=C1/C(=C\c2cn(-c3nc(N4CCOCC4)nc(N4CCOCC4)n3)c3ccccc23)c2ccccc2N1c1c(Cl)cccc1Cl	27.4%	60.1%	76.1%	52.1%	65.1%	7.66% (active)	36.2%	69.6%	27.9%	72.4%
c1ccc(C(=NNc2nc3ccccc3o2)c2ccccn2)nc1	11%	6.05% (active)	18.7%	37.5%	21.8%	13.8%	16.3%	16.5%	44.2%	-3.58% (active)
CCOC(=O)c1c(C)oc2ncnc(Nc3ccc(C(=O)NCCc4ccccc4)cc3)c12	89.2%	84.6%	76.7%	110%	45.5%	85.6%	102%	97.3%	51.2%	76.9%
OCC(O)C(O)CC1SCCS1 (stereo not given)	103%	122%	96.3%	106%	112%	103%	107%	101%	106%	102%
COC(=O)[C@H](Cc1cn(C)cn1)NC(=O)[C@H](Cc1c[nH]c2ccccc12)NC(=O)Nc1cc(C(F)(F)F)cc(C(F)(F)F)c1	-42.8% [100 µM] (active)	-38.4% [100 µM] (active)	-78.5% [100 µM] (active)	-73.6% [100 µM] (active)	-50.7% [100 µM] (active)	-89.9% [100 µM] (active)	-46.2% [100 µM] (active)	-95.7% [100 µM] (active)	10.4% [100 µM]	69.7% [100 µM]
CCOc1nc(-c2ccccc2)cc2c(O)c(C(=O)N/N=C/c3ccccc3O)[nH]c(=O)c12	28.2%	99.3%	65.4%	89.7%	93%	102%	50.1%	76.7%	66.1%	5.38% (active)
O=C(/C=C1\C(=O)N(Cc2ccc([N+](=O)[O-])cc2)c2ccccc21)c1ccc(OCCN2CCCC2)cc1	-19% (active)	28.4%	66%	77.3%	64.9%	102%	74.9%	62.7%	50.1%	75.6%
N=C(N)c1ccc(-c2ccc(-c3ccc(Cl)cc3)s2)s1	-30.1% (active)	-38.2% (active)	-37% (active)	-79.4% (active)	-50.8% (active)	-50.9% (active)	-49.5% (active)	-78.8% (active)	-21.7% (active)	-47% (active)
c1cc(C2CCCCC2)ccc1OCCCCCCN1CCNCC1	-4.39% (active)	-31% (active)	48%	41.3%	41.6%	83.8%	8.79% (active)	40.5%	51.9%	54.1%
COC(=O)CC(=O)C(=O)OC	93.1%	101%	105%	108%	108%	106%	108%	106%	105%	106%
COc1ccc2cn3c4ccc(O)cc4[nH]c(=O)c3c2c1	16.1%	13.2%	12.7%	21%	-2.67% (active)	-1.15% (active)	17.6%	-7.15% (active)	-22.4% (active)	-39% (active)
COc1ccc(/C=C/C(=O)/C=C/c2cc3ccccc3[nH]c2=O)cc1	-2.08% (active)	-22% (active)	-11.8% (active)	125%	74.5%	88.8%	130%	32%	102%	92.5%
Cc1cc2c(-c3nc4ccccc4n3C)c(O)c(O)cc2c(O)c1-c1c(C)cc2c(-c3nc4ccccc4n3C)c(O)c(O)cc2c1O	56.4%	24.4%	32.1%	58.1%	70.1%	83.2%	89.7%	71.3%	28.4%	102%
